{"source": "PubChem BioAssay (NCATS)", "note": "Records with an inconclusive call do not appear. Values without a mark were called inactive. Calls of active or inactive are those of the source. The call rests on the fitted dose curve; in most records, active means well fitted curve in the direction sought with a large enough effect; inconclusive means small, poorly fitted or top-dose-only effect, or another doubt; inactive means no such curve, though single readings can be large; an effect the other way counts as inactive or inconclusive."}
{"system": "Zika virus NS2B-NS3 protease (linked construct)", "assay": "384 well plate NINDS Rhodamine confirmatory qHTS for Zika virus inhibitors (AID 1347164); further: nearly all actives have a fitted effect of over 65% in size; further: potency means the concentration at half of the fitted maximal effect;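 on activity change, negative = inhibition: top concentration of the series differs between compounds; plate controls were no-inhibitor control for no effect and no-enzyme control for full effect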", "details": "rhodamine-110 peptide substrate fluorescence; series mostly up to 100 µM; activity change, negative = inhibition: at the top concentration", "outline": "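Fluorescence read at ex 485 nm/em 538 nm, 25 min after adding 10 microM Ac-LKRR-Rd substrate at room temperature in the dark; signal normalized to no-enzyme and no-inhibitor controls. Enzyme final 5, 30 or 60 nM; compounds, ~15 min preincubation.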", "units": {"activity change, negative = inhibition": "%"}}
{"smiles": "Cc1c(C)n(Cc2ccc(-c3ccccc3C(=O)O)cc2)c2ccc(C(=O)N[C@@H](C)c3ccc([N+](=O)[O-])cc3)cc12", "Potency": "22.4 µM (active)"}
{"smiles": "CC(C)c1ccccc1Cc1cc(C(=O)Nc2ccc(S(=O)(=O)c3ccccc3C(C)(C)C)cc2)c(O)c(O)c1O", "Potency": "1.58 µM (active)"}
{"smiles": "COc1cc(C(=O)NS(=O)(=O)c2ccccc2C)ccc1Cc1cn(C)c2ccc(NC(=O)OC3CCCC3)cc12", "Potency": "28.2 µM (active)"}
{"smiles": "C[C@@]12O[C@@H](C[C@]1(O)CO)n1c3ccccc3c3c4c(c5c6ccccc6n2c5c31)CNC4=O", "activity change, negative = inhibition": -272}
{"system": "not listed separately", "assay": "Vero cells viability qHTS for Zika virus inhibitors (AID 1347167); further: potency means the concentration at half of the fitted maximal effect; on activity change, negative = cytotoxicity: on the % scale 0 is the no-effect control and ±100 the full control effect", "details": "cytotoxicity counter-screen (Zika); series mostly up to 45.9 µM; activity change, negative = cytotoxicity: at the top concentration", "outline": "(§1)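 To flag cytotoxic protease inhibitors, viability is measured by ATP-dependent luminescence (CellTiter Glo) after cells attached overnight receive compound for 24 to 48 hours in DMEM with 4% FBS.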"}
{"smiles": "Cc1c(C)n(Cc2ccc(-c3ccccc3C(=O)O)cc2)c2ccc(C(=O)N[C@@H](C)c3ccc([N+](=O)[O-])cc3)cc12", "activity change, negative = cytotoxicity": "-0.614%"}
{"smiles": "CC(C)c1ccccc1Cc1cc(C(=O)Nc2ccc(S(=O)(=O)c3ccccc3C(C)(C)C)cc2)c(O)c(O)c1O", "activity change, negative = cytotoxicity": "-5.75% [at 91.6 µM]"}
{"smiles": "Cc1cc(N2CCOCC2)cc2[nH]c(-c3c(NC[C@@H](O)c4cccc(Cl)c4)cc[nH]c3=O)nc12", "activity change, negative = cytotoxicity": "-17.1%"}
{"smiles": "COc1cc(C(=O)NS(=O)(=O)c2ccccc2C)ccc1Cc1cn(C)c2ccc(NC(=O)OC3CCCC3)cc12", "activity change, negative = cytotoxicity": "-1.87%"}
{"smiles": "CCN1CCN(Cc2ccc(-c3cc4c(N[C@H](C)c5ccccc5)ncnc4[nH]3)cc2)CC1", "Potency": "53.7 µM (active)"}
{"smiles": "C[C@@]12O[C@@H](C[C@]1(O)CO)n1c3ccccc3c3c4c(c5c6ccccc6n2c5c31)CNC4=O", "activity change, negative = cytotoxicity": "-12%"}
{"system": "not listed separately", "assay": "HepG2 cells viability qHTS for Zika virus inhibitors (AID 1347168); further: potency means the concentration at half of the fitted maximal effect; on activity change, negative = cytotoxicity: on the % scale 0 is the no-effect control and ±100 the full control effect", "details": "Zika counter-screen; series mostly up to 45.9 µM; activity change, negative = cytotoxicity: at the top concentration", "outline": "as §1"}
{"smiles": "Cc1c(C)n(Cc2ccc(-c3ccccc3C(=O)O)cc2)c2ccc(C(=O)N[C@@H](C)c3ccc([N+](=O)[O-])cc3)cc12", "activity change, negative = cytotoxicity": "15.1%"}
{"smiles": "CC(C)c1ccccc1Cc1cc(C(=O)Nc2ccc(S(=O)(=O)c3ccccc3C(C)(C)C)cc2)c(O)c(O)c1O", "activity change, negative = cytotoxicity": "-8.19% [at 91.6 µM]"}
{"smiles": "COc1cc(C(=O)NS(=O)(=O)c2ccccc2C)ccc1Cc1cn(C)c2ccc(NC(=O)OC3CCCC3)cc12", "activity change, negative = cytotoxicity": "0.451%"}
{"smiles": "CCN1CCN(Cc2ccc(-c3cc4c(N[C@H](C)c5ccccc5)ncnc4[nH]3)cc2)CC1", "Potency": "38 µM (active)"}
{"smiles": "C[C@@]12O[C@@H](C[C@]1(O)CO)n1c3ccccc3c3c4c(c5c6ccccc6n2c5c31)CNC4=O", "Potency": "16.5 µM (active)"}
{"system": "not listed separately", "assay": "qHTS to identify inhibitors of the type 1 interferon - major histocompatibility complex class I in skeletal muscle: primary screen against the NCATS Pharmaceutical Collection (AID 1347407); further: on the % scale 0 is the no-effect control and ±100 the full control effect", "details": "human skeletal muscle cells, IFN-b-induced MHC-I HiBiT luminescence, 24 h; series mostly up to 45.9 µM; activity change, negative = inhibition: at the top concentration", "from_the_text": "Assay Submitter (PI): Travis B. Kinder Ph.D. & James Inglese Ph.D.\nAssay Development and Screening Technology Laboratory (ADST)\nNational Center for Advancing Translational Sciences (NCATS), Rockville, MD\nNational Institute of Health (NIH), Bethesda, Maryland\nIdiopathic inflammatory myopathies, collectively referred to as myositis, are a group of rare autoimmune diseases characterized by skeletal muscle inflammation, weakness, and usually accompanied by systemic pathologies of the skin, lungs, or vasculature. Current immunosuppressive therapies and glucocorticoids are often not curative and are accompanied by harsh side effects, especially in children with juvenile myositis. We initiated a drug repurposing and development program to identify more targeted, less toxic therapeutics to treat myositis. Although its cause is not known, muscle from a subset of patients have an abundance of the inflammatory type 1 interferon (IFN) and a down-stream product major histocompatibility complex class I (MHC class I), which are both thought to contribute to damage and weakness. We conducted quantitative high throughput screening on 6,576 compounds (4,679 unique) through a series of cell-based assays to identify those that inhibit the IFN-stimulated expression of MHC class I in muscle precursor cells (myoblasts). The compound identification and evaluation strategy utilized a primary screen with reporter-tagged MHC class I in genome-engineered myoblasts, ATP content counter screen for viability, HLA-ABC immunofluorescence secondary screen, and HLA-B RT-qPCR tertiary screen.\nThe primary screen utilized CRISPR/Cas9 genome-engineering of immortalized human myoblasts, C25cl48, where a pro-luminescent reporter HiBit was fused to the C-terminus of endogenous MHC class I allele HLA-B*08:01 (HLA-B HiBit myoblasts). […] After 24 hrs of treatment, cells were assayed by Nano-Glo HiBiT Lytic Detection System (Promega) and luminescence measured by a ViewLux 1430 Ultra HTS (Perkin Elmer). […]", "units": {"activity change, negative = inhibition": "%"}}
{"smiles": "Cc1nc2ccc(CN(C)c3ccc(C(=O)N[C@@H](CCC(=O)O)C(=O)O)s3)cc2c(=O)[nH]1", "activity change, negative = inhibition": -7.92}
{"smiles": "CC(=O)SC[C@@H](C)C(=O)N1CCC[C@H]1C(=O)N[C@@H](Cc1ccccc1)C(=O)O", "activity change, negative = inhibition": 10.1}
{"smiles": "COc1cc(C(=O)NS(=O)(=O)c2ccccc2C)ccc1Cc1cn(C)c2ccc(NC(=O)OC3CCCC3)cc12", "activity change, negative = inhibition": -3.54}
